Unmarked numbers belong to inactive results. Activity calls are given as the source filed them. Calls come from the whole dose curve; as a rule, active = well fitted curve in the direction sought with a large enough effect in the repeat runs; inconclusive = weak or mixed curves; inactive = flat fitted curve, though single readings scatter.
% is set by controls: 0 for no effect and ±100 for the full control effect.

The experiment is described as follows: qHTS assay to test for compound auto fluorescence at 535 nm (green) in HEK293 cells (AID 720680). As to conditions: green autofluorescence 485/535 nm; series mostly up to 46 µM; fluorescence, % of fluorescein: at the top concentration. The source says: U.S. Tox21 Program National Center for Advancing Translational Sciences [NCATS] NIH Chemical Genomics Center [NCGC] U.S. Environmental Protection Agency [EPA] National Institutes of Environmental Health Sciences [NIEHS] National Toxicology Program [NTP] U.S. Food and Drug Administration [FDA] Tox21 Assay Overview: Compound auto fluorescence often interferes with screening of the compound library against various biological targets and signaling pathways. Some of these compounds may have fluorophoric properties. Such properties may interfere with the assay outputs resulting in false positives and/or negatives. To decrease such complications and ensure the compound activities are relevant in terms of biological response, the Tox21 10K compound library was screened for auto fluorescence. From the fluorophores used as reporter signals in our screening assays, the auto fluorescence equivalencies of compounds against three fluorophores have been evaluated: Triamterene, Fluorescein and Rose Bengal sodium for blue, green and red fluorescence, respectively. The fluorescence intensities were measured using Excitation/Emission wavelengths at 405/460nm, 485/535nm and 540/590nm for blue, green and red labels, respectively. This assay includes the green fluorescence data.
Tox21 Assay Protocol Summary: 2,000 HEK293 cells in 5 uL of culture medium containing 10% dialyzed FBS per well were dispensed into black wall/clear bottom 1536-well plates using a Multidrop Combi Dispenser (Thermo Scientific). The assay plates were incubated for 4-5 hr at 37C to allow cell attachment to the well bottom, followed by the transfer of 23 nL compound or DMSO vehicle by a pintool work station (Kalypsys, San Diego, CA). After the assay plates were incubated overnight at 37C and 5% CO2, fluorescence intensities in the assay plates were measured by an Envision (PerkinElmer, Shelton, CT) plate reader using three labels for measuring blue, green and red fluorescence at […] 460, 535 and 590nm respectively.
With `c1ccc2c(c1)Sc1ccccc1N2C[C@@H]1CN2CCC1CC2`, the “fluorescence, % of fluorescein” value was 0.173%. Regarding `CC(=O)OCC(=O)[C@H]1CC[C@H]2[C@@H]3CC[C@H]4C[C@H](O)CC[C@]4(C)[C@H]3C(=O)C[C@]12C`, the “fluorescence, % of fluorescein” value was 0.0798% [at 18.6 µM]. Same read-out and setting: with `OC(c1ccccc1)(c1ccccc1)C1CN2CCC1CC2` (stereo not given) the figure was -0.303%. As to `O=C(O)/C=C/C(=O)O`, the Potency result is “inactive”. For the compound `C[C@@H]1[C@H](O)[C@@H](C)/C=C/C=C/CC/C=C/C=C/C=C/C=C/[C@H](O[C@H]2O[C@@H](C)[C@H](O)[C@@H](N)[C@H]2O)CC2O[C@](O)(C[C@@H](O)[C@H](O)CC[C@@H](O)C[C@@H](O)C[C@@H](O)CC(=O)O[C@H]1C)C[C@H](O)[C@H]2C(=O)O`, the “fluorescence, % of fluorescein” value was 0.0041%. On the same count and under the same terms, to `[2H]C([2H])([2H])[C@H](N)Cc1ccccc1` belongs 0.0765%. Consider `c1ccc2c(c1)Sc1ccccc1N2CC1CN2CCC1CC2` (stereo not given), for which the “fluorescence, % of fluorescein” value was -0.0206%. Regarding `CN=C1CN(O)C(c2ccccc2)=c2cc(Cl)ccc2=N1`, the Potency result was “inactive”.

Turning to `C[C@]12C=CC(=O)C=C1CC[C@@H]1[C@@H]2CC[C@]2(C)OC(=O)CC[C@@H]12`, the “fluorescence, % of fluorescein” value was -0.089%. Same read-out and setting: to `C[C@H]1CC[C@]2(NC1)O[C@H]1C[C@H]3[C@@H]4CC[C@H]5C[C@@H](O)CC[C@]5(C)[C@H]4CC[C@]3(C)[C@H]1[C@@H]2C` belongs -0.0426%; to `C[C@H]1CC[C@]2(NC1)O[C@H]1C[C@H]3[C@@H]4CC[C@H]5C[C@@H](O[C@@H]6O[C@H](CO)[C@H](O[C@@H]7O[C@H](CO)[C@@H](O)[C@H](O[C@@H]8OC[C@@H](O)[C@H](O)[C@H]8O)[C@H]7O[C@@H]7O[C@H](CO)[C@@H](O)[C@H](O)[C@H]7O)[C@H](O)[C@H]6O)CC[C@]5(C)[C@H]4CC[C@]3(C)[C@H]1[C@@H]2C`, 0.0416%. Consider `CCOC(=O)C(O)(c1ccc(Cl)cc1)c1ccc(Cl)cc1`, for which the Potency result was “inactive”.

With `Oc1c(Cl)cc(Cl)cc1Cl`, the Potency result is “inactive”. As for `NCC(O)c1cccc(O)c1` (stereo not given), the “fluorescence, % of fluorescein” value was -0.0079%. Turning to `COc1cc(OC)c(OC)cc1C=O`, the “fluorescence, % of fluorescein” value was -0.177% [at 91.3 µM]. As to `C[C@]12CCC(=O)C[C@@H]1CC[C@@H]1[C@@H]2CC[C@@]2(C)[C@H]1CC[C@]2(C)O`, the “fluorescence, % of fluorescein” value was 0.0474%. For the compound `[S]=[Sb](=[S])[S][Sb](=[S])=[S]`, the “fluorescence, % of fluorescein” value was 0.0155%. Still for that read-out and setting: to `CC(=O)OO` belongs 0.0405%. On to `O=C(O)/C=C\C(=O)O`, for which the Potency entry is “inactive”. `Oc1ccc2c3c1O[C@H]1[C@@H](O)C=C[C@H]4[C@H](C2)NCC[C@@]341`: the “fluorescence, % of fluorescein” value is 0.239%. `Cc1ccc(O)cc1C`: the Potency entry was “inactive”. On to `O=C(C[C@@H]1NCCC[C@H]1O)Cn1cnc2cc(Br)c(Cl)cc2c1=O`, for which the “fluorescence, % of fluorescein” value was -0.0032%.

Take `C[C@@H](CO)NC(=O)[C@@H]1C=C2c3cccc4[nH]cc(c34)C[C@H]2N(C)C1`: the “fluorescence, % of fluorescein” value is 0.878%. The same measure, in the same setting: to `COc1ccc2c3c1O[C@H]1C(=O)CC[C@H]4[C@@H](C2)N(C)CC[C@]314` belongs 0.0523%; to `O=[N+]([O-])c1ccccc1Cl`, -0.0651% [at 91.3 µM]. The same measure, in the same setting: with `CN[C@@H](C)Cc1ccccc1` the figure was 0.0096% [at 91.3 µM]. With `CC(=O)Oc1ccc2c3c1O[C@H]1[C@@H](OC(C)=O)C=C[C@H]4[C@@H](C2)N(C)CC[C@@]341`, the Potency entry was “inactive”.

For the compound `CC(C)CCC(=O)O[C@H]1CC[C@H]2[C@@H]3CCC4=CC(=O)CC[C@]4(C)[C@H]3CC[C@]12C`, the “fluorescence, % of fluorescein” value was 0.03%. Same read-out and setting: with `C[C@]12CCC(=O)C=C1C=C[C@@H]1[C@@H]2CC[C@@]2(C)[C@H]1CC[C@@]2(O)CCC(=O)O` the figure was 0.164% [at 18.6 µM]; with `C=CCC1(C(C)CCC)C(=O)N=C(S)NC1=O` (stereo not given), -0.0347%.

Take `O=C1C[C@@H]2OCC=C3CN4CC[C@]56c7ccccc7N1[C@H]5[C@H]2[C@H]3C[C@H]46` (tested in a mixture with another compound): the Potency result is “inactive”. For `C=C[C@H]1CN2CC[C@H]1C[C@H]2[C@H](OC(=O)OCC)c1ccnc2ccc(OC)cc12`, the “fluorescence, % of fluorescein” value is -0.0052%. Same read-out and setting: to `CO/C=C(/C(=O)OC)c1ccccc1Oc1cc(Oc2ccccc2C#N)ncn1` belongs 0.413% [at 95.7 µM]; to `O=P(O)(O)C(Cl)(Cl)P(=O)(O)O`, -0.145%; to `CCCCNC(C)(C)[P+](=O)O`, -0.0008%. On the same count and under the same terms, with `CC(C)NC(C)Cc1ccc(I)cc1` (stereo not given) the figure was 0.181%; with `CNC(C)Cc1ccccc1` (stereo not given), -0.0074% [at 91.3 µM]. As to `CCC(N)Cc1c[nH]c2ccccc12` (stereo not given), the Potency entry is “inactive”.

In the case of `CC(=O)O[C@H]1CC[C@H]2[C@@H]3CCC4=CC(=O)CCC4=C3C=C[C@]12C`, the “fluorescence, % of fluorescein” value was 0.0043%. Still for that read-out and setting: to `c1ccc(C2(N3CCCC3)CCCCC2)cc1` belongs 0.329%.

(Values after PubChem BioAssay (Tox21).)
